Screening data deposited in PubChem by Broad Institute.
A selection: hits, their analogues and other compounds. The true share with any hit is near 6.8%.
C diff HTS = C. difficile growth inhibitors, primary screen, HTS; Clostridium difficile clinical isolate growth, OD600, 24 h; active compounds read low; growth activity, negative = inhibition, % at 16 µg/mL (by protocol); 86,000 compounds, 0.25% hits; AID 1259249, 2017;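 active = mean growth activity at or below -80% and every replicate also at or below -80%; inconclusive = mean at or below -80% but some replicate above -80%; inactive = mean growth activity above -80%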
T cruzi growth-1 = T. cruzi intracellular proliferation inhibitors, primary screen, cell-based, beta-gal Tulahuen parasites, NIH3T3 host, luminescence; T. cruzi beta-gal in NIH3T3, GalScreen luminescence, 90 h; inhibition, % at 8.34 µM; 77,000 compounds, 5.9% hits; AID 624255, 2012;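 active = mean inhibition above about 93%, with at least 55% of replicates each passing it, limit read from the data, passing the limit was not always enough; inconclusive = only one of those two conditions holds; inactive = neither condition holds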
Pf Dd2 growth = P. falciparum Dd2 growth inhibitors, primary screen, SYBR Green fluorescence, single dose replicates. 72 h; active compounds read low. activity change, % at 10 µM. 94,000 compounds, 2.3% hits. AID 1159554, 2015; in the data active = activity change below about -80%; inconclusive = no clear call, values can overlap the other calls
T cruzi growth-2 = T. cruzi intracellular proliferation inhibitors, confirmation, cell-based, NIH3T3 host, beta-gal parasite, luminescence, cherry-pick; 5,600 compounds, 72% hits; inhibition, % at 8.35 µM; shares compounds with T cruzi growth-1; AID 651739, 2012; T. cruzi beta-gal in NIH3T3, GalScreen luminescence, 90 h;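 active = mean replicate inhibition above about 95% and at least 55% of replicates individually reaching it, limit read from the data; inconclusive = only one of the two criteria is met; inactive = neither criterion is met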
T cruzi growth-3 = inhibitors of intracellular T. cruzi replication, confirmation, NIH3T3 host cells, beta-gal parasites, cherry-pick, set 2; shares compounds with T cruzi growth-1; T. cruzi beta-gal in NIH3T3, GalScreen luminescence, 90 h; inhibition, % at 2.09 µM; 5,600 compounds, 21% hits;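 active = mean inhibition above about 95%, with at least 55% of replicates also reaching it, limit read from the data; inconclusive = meets just one of the two conditions; inactive = meets neither condition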
3T3 cytotox = cytotoxicity in mouse NIH/3T3 fibroblasts, confirmation, cytotoxicity control for T. cruzi proliferation inhibitor project, cell-based, cherry-pick, single point; shares compounds with T cruzi growth-1; NIH/3T3 viability, CellTiter-Glo ATP luminescence, 90 h; cytotoxicity (signal decrease), % at 8.35 µM; 5,600 compounds, 14% hits; AID 651742, 2012;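 active = mean signal decrease across replicates above about 35% based on untreated-well scatter, with enough replicates individually passing, limit read from the data; inconclusive = no rule stated though some were filed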
3T3 cytotox 2 = NIH/3T3 fibroblast cytotoxicity, confirmation, cytotoxicity control, cell-based, cherry-pick, single point, set 2; 5,600 compounds, 56% hits; shares compounds with T cruzi growth-1; inhibition, % at 24.9 µM; NIH/3T3 viability, CellTiter-Glo ATP luminescence, 90 h;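 active = mean loss of cell viability signal at or above a set limit, and enough replicates individually reaching it; inconclusive = meets only the mean limit or only the replicate share; inactive = meets neither condition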
Numbers stand for hits; i = inactive; ? = inconclusive; nt = no result shown.

SMILES | C diff HTS | T cruzi growth-1 | Pf Dd2 growth | T cruzi growth-2 | T cruzi growth-3 | 3T3 cytotox | 3T3 cytotox 2
N#Cc1cccc(-c2ccc3c(c2)[C@H]2[C@H](CCN2Cc2cncnc2)[C@H](CO)N3)c1 | i | i | i | nt | nt | nt | nt
C[C@@H]1CN([C@H](C)CO)C(=O)c2cc(NC(=O)Cc3cn(C)c4ccccc34)ccc2O[C@@H]1CN(C)Cc1ccc(Oc2ccccc2)cc1 | i | 96 | i | 101 | i | i | 53
CCCC#Cc1ccc2c(c1)O[C@H](CN(C)Cc1cncnc1)[C@@H](C)CN([C@@H](C)CO)S2(=O)=O | i | ? | i | 107 | 101 | ? | 99
COCCNC(=O)C[C@@H]1C[C@@H]2c3cc(NC(=O)Nc4ccc(OC)cc4)ccc3O[C@@H]2[C@H](CO)O1 | i | i | i | nt | nt | nt | nt
C/C=C/c1cnc2c(c1)C(=O)N([C@H](C)CO)C[C@H](C)[C@@H](CN(C)Cc1ccc3c(c1)OCO3)O2 | i | nt | i | nt | nt | nt | nt
C[C@H]1CN([C@@H](C)CO)C(=O)Cc2cc(N(C)C)ccc2O[C@@H]1CN(C)Cc1ccc(C(=O)Nc2ccccc2N)cc1 | i | i | i | nt | nt | nt | nt
CO[C@@H]1CN(C)C(=O)c2ccc(NS(=O)(=O)CC(F)(F)F)cc2OC[C@@H](C)N(Cc2nccs2)C[C@H]1C | nt | i | i | nt | nt | nt | nt
COc1ccccc1C#Cc1ccc([C@H]2[C@@H](CO)N3CCCCN(C(=O)C4CCC4)C[C@@H]23)cc1 | i | 105.6 | i | 110.9 | ? | 50.0 | 74.1
CC(C)NC(=O)NCC[C@H]1CC[C@H](NS(=O)(=O)c2ccccc2)[C@H](CO)O1 | i | nt | i | nt | nt | nt | nt
C/C=C/c1ccc2c(c1)O[C@@H](CN(C)Cc1ccncc1)[C@H](C)CN([C@@H](C)CO)S2(=O)=O | i | 108.2 | i | 107.8 | 104.7 | i | 57.0
COc1ccc(CN(C)C[C@H]2Oc3ccc(NC(=O)Cc4cn(C)c5ccccc45)cc3CC(=O)N([C@H](C)CO)C[C@@H]2C)cc1 | i | nt | i | nt | nt | nt | nt
CN(C)C(=O)C[C@H]1CC[C@@H](NC(=O)Nc2cccc(F)c2)[C@@H](CO)O1 | i | nt | i | nt | nt | nt | nt
CO[C@@H]1CC[C@@H]2CCN(C)C(=O)[C@@H](C)CN(C)C(=O)c3cccc(C#N)c3OC[C@H]1O2 | i | i | nt | nt | nt | nt | nt
CC(C)CC#Cc1ccc2c(c1)O[C@@H](CN(C)C(=O)C1CCC1)[C@@H](C)CN([C@H](C)CO)S2(=O)=O | i | i | i | nt | nt | nt | nt
COc1ccc(C#Cc2ccc([C@H]3[C@@H](CO)N4CCCCN(C(=O)Nc5ccccc5)C[C@@H]34)cc2)cc1 | i | 125 | i | 111 | 114 | i | 30
CCCN(C)C[C@H]1Oc2cc(C#Cc3cccc(F)c3)ccc2S(=O)(=O)N([C@H](C)CO)C[C@@H]1C | i | 110.3 | nt | 112.0 | i | i | 103.9
C[C@H]1CN([C@@H](C)CO)C(=O)c2cc(C#CC3CC3)cnc2O[C@H]1CN(C)C(=O)Nc1ccc(F)cc1 | i | i | i | nt | nt | nt | nt
CO[C@H](CN(C)C(=O)c1ccccc1F)[C@@H](C)CN([C@H](C)CO)S(=O)(=O)c1ccc(Cl)cc1 | nt | i | i | nt | nt | nt | nt
CN(C)c1ccc2c(c1)[C@@H]1C[C@H](CC(=O)NCc3ccc(Oc4ccccc4)cc3)O[C@@H](CO)[C@@H]1O2 | i | 153.1 | i | i | i | 52.7 | 55.2
NCC[C@@H]1CC[C@@H](NC(=O)C2CCC2)[C@@H](CO)O1 | i | i | i | nt | nt | nt | nt
COc1ccc(CN(C)C[C@@H]2Oc3ccc(NC(=O)Cc4cn(C)c5ccccc45)cc3C(=O)N([C@H](C)CO)C[C@@H]2C)cc1 | i | i | i | nt | nt | nt | nt
C[C@@H]1CN([C@@H](C)CO)C(=O)c2cc(NC(=O)C3CCCCC3)ccc2O[C@@H](C)CCCCO[C@H]1CN(C)Cc1ccc(Cl)c(Cl)c1 | i | i | i | nt | nt | nt | nt
CN(C)c1ccc2c(c1)[C@@H]1C[C@H](CC(=O)NCc3ccc(Oc4ccccc4)cc3)O[C@H](CO)[C@@H]1O2 | i | 121.7 | i | i | i | i | ?
CCCN(C)C[C@H]1OCCCC[C@@H](C)Oc2ccc(NC(=O)C3CCCCC3)cc2C(=O)N([C@H](C)CO)C[C@@H]1C | i | i | i | nt | nt | nt | nt
C[C@H]1CN([C@@H](C)CO)C(=O)c2cccc(NS(=O)(=O)c3cccs3)c2O[C@@H]1CN(C)C | i | nt | i | nt | nt | nt | nt
SMILES | C diff HTS | T cruzi growth-1 | Pf Dd2 growth | T cruzi growth-2 | T cruzi growth-3 | 3T3 cytotox | 3T3 cytotox 2
C[C@H]1CCCCO[C@H](CN(C)C(=O)Nc2cccc3ccccc23)[C@@H](C)CN([C@@H](C)CO)C(=O)c2cc(NC(=O)Cc3ccccc3)ccc2O1 | i | 97.3 | -84.5 | 103.9 | 118.2 | i | 24.4
COc1ccc(S(=O)(=O)N2CCCCN3[C@H](CO)[C@@H](c4ccc(-c5cccnc5)cc4)[C@@H]3C2)cc1 | i | 109 | i | ? | i | i | 37
CCS(=O)(=O)N1[C@H](C#N)[C@@H](c2ccc(-c3cccc(F)c3)cc2)[C@@H]1CO | i | i | i | nt | nt | nt | nt
Cc1cccc(S(=O)(=O)N2CCCCN3[C@@H](CO)[C@H](c4ccc(-c5ccncc5)cc4)[C@@H]3C2)c1 | i | 98 | i | 107 | i | i | 46
O=C(Nc1ccc2c(c1)OCO2)N[C@@H]1CC[C@@H](CCNC(=O)C2CCOCC2)O[C@@H]1CO | i | nt | nt | nt | nt | nt | nt
COCC(=O)N1CC[C@@H]2[C@@H](CO)N(C)c3ccc(-c4cccc(OC)c4)cc3[C@@H]21 | i | 97 | i | 108 | i | i | i
COc1ccc(S(=O)(=O)N(C)C[C@H]2OCCCC[C@H](C)Oc3ccc(NS(=O)(=O)c4cccs4)cc3C(=O)N([C@@H](C)CO)C[C@@H]2C)cc1 | i | 107 | i | 112 | i | i | i
Cc1ccc(S(=O)(=O)N(C)C[C@@H]2Oc3ncc(C#CCN(C)C)cc3C(=O)N([C@H](C)CO)C[C@@H]2C)cc1 | i | i | i | nt | nt | nt | nt
COc1ccc(NC(=O)Nc2ccc3c(c2)C(=O)N([C@@H](C)CO)C[C@@H](C)[C@@H](CN(C)C(=O)NC2CCCCC2)OCCCC[C@H](C)O3)cc1 | i | i | i | nt | nt | nt | nt
CCC(=O)N(C)C[C@H]1Oc2cc(Br)ccc2S(=O)(=O)N([C@H](C)CO)C[C@@H]1C | i | nt | i | nt | nt | nt | nt
COc1ccc(S(=O)(=O)N(C)C[C@H]2Oc3c(NC(=O)Nc4ccccc4)cccc3C(=O)N([C@@H](C)CO)C[C@@H]2C)cc1 | nt | i | i | nt | nt | nt | nt
